The source of these data is PubChem BioAssay (Tox21).

Records with an inconclusive call do not appear. Activity calls are given as the source filed them. Calls come from the whole dose curve; as a rule, active = well fitted inhibition curve with a large enough effect in the repeat runs; inconclusive = weak or mixed curves; inactive = flat fitted curve, though single readings scatter. Non-standard residues stand in square brackets, D forms with d. Residues, ends and D or L forms follow the SMILES beside them. *: point of attachment. Sta = CC(C)C[C@H](N)[C@@H](O)CC(=O)O; Isovaleryl = CC(C)CC(=O)*
% is set by controls: 0 for no effect and ±100 for the full control effect; potency is the fitted concentration of half-maximal effect.

The experiment in a line: qHTS assay to identify small molecule HDAC inhibitors (AID 1259364). For activity change, negative = inhibition: top concentration of the series differs between compounds. Note: nearly all actives have a fitted effect of over 45% in size. Particulars: HCT-116 HDAC-Glo I/II luminescence, 2 h; series mostly up to 92.4 µM; activity change, negative = inhibition: at the top concentration. The text has this:
U.S. Tox21 Program National Center for Advancing Translational Sciences [NCATS] NIH Chemical Genomics Center [NCGC] U.S. Environmental Protection Agency [EPA] National Institutes of Environmental Health Sciences [NIEHS] National Toxicology Program [NTP] U.S. Food and Drug Administration [FDA] Tox21 Assay Overview: Histone deacetylases (HDACs) are a group of epigenetic enzymes that regulate gene expression by histone deacetylation. HDACs are capable of introducing epigenetic modifications and such aberrations contribute to the onset and progression of several human diseases, thus making HDACs a popular therapeutic target. For identifying endogenous class I/II HDAC inhibitors a homogenous, luminogenic HDAC I/II cell based assay was used to measure the relative activity of class I and II HDACs from cells. Wild type HCT-116 cells were used to screen Tox21 libraries for identifying class I/II HDAC inhibitors.
Tox21 Assay Protocol Summary: HCT-116 cells were dispensed at 1,500 per well in 5uL of culture medium into white solid bottom 1536-well plates (Greiner Bio-One, Monroe, NC) using a Multidrop Combi (Thermo Scientific, Waltham, MA) dispenser. The assay plates were incubated at 37 C and 5% CO2 for an overnight, and then 23nL of compounds dissolved in DMSO and positive control were transferred using a Pintool station (Wako, San Diego, CA). The assay plates were incubated at 37C and 5% CO2 for 2hr. After compound treatment, 4uL of HDAC-Glo reagent (Promega Corporation, Madison, WI) was added to each well of the assay plates using Flying Reagent Dispenser (FRD, Aurora Discovery, San Diego, CA) and incubated the assay plates at room temperature for 30min. The luminescence signal was quantified using a ViewLux plate reader (Perkin Elmer, Shelton, CT).
As for `CC(C)CC(=O)N[C@H](C(=O)N[C@H](C(=O)N[C@@H](CC(C)C)[C@@H](O)CC(=O)N[C@@H](C)C(=O)N[C@@H](CC(C)C)[C@@H](O)CC(=O)O)C(C)C)C(C)C` (Isovaleryl-VV[Sta]A[Sta]-OH), the “activity change, negative = inhibition” value is -2.03% [at 42.5 µM] (inactive).

Take `CCCCCCCCCCCCCCCCN(C)C`: the activity change, negative = inhibition was 2.04% [at 8.39 µM] (inactive).

As for `BrCCOc1ccccc1`, the “activity change, negative = inhibition” value is 1.76% (inactive).

As for `COC(C)(C)CC(C)=O`, the “activity change, negative = inhibition” value was -1.66% (inactive).

As for `Cc1ccc2ccccc2n1`, the “activity change, negative = inhibition” value was -8.92% (inactive).

On to `COc1cc2nc(N3CCN(C(=O)C4CCCO4)CC3)nc(N)c2cc1OC` (stereo not given), for which the Potency was 3.35 µM (active).

In the case of `CC(C)C(=O)Nc1cccc(C2CN3CCSC3=N2)c1` (stereo not given), the “activity change, negative = inhibition” value was -0.0107% [at 42.5 µM] (inactive).

Take `C[C@@H](CN1CC(=O)NC(=O)C1)N1CC(=O)NC(=O)C1`: the “activity change, negative = inhibition” value is 7.2% [at 42.5 µM] (inactive).

On to `CCCc1ccc(O)c(OC)c1`, for which the “activity change, negative = inhibition” value is 3.01% (inactive).

Regarding `CCOc1ccccc1OCCN[C@H](C)Cc1ccc(OC)c(S(N)(=O)=O)c1`, the “activity change, negative = inhibition” value was -0.299% [at 42.5 µM] (inactive).

For the compound `NC(=O)CC[C@@H](N)C(=O)O`, the “activity change, negative = inhibition” value is 1.38% [at 42.5 µM] (inactive).

For `CCC(C)SSC(C)CC` (stereo not given), the “activity change, negative = inhibition” value is -6.72% (inactive).

As to `CC12CCCC=C1C(=O)OC2=O` (stereo not given), the “activity change, negative = inhibition” value is 0.211% (inactive).

With `CC(C)(C)C(=O)CCc1ccc(Cl)cc1`, the “activity change, negative = inhibition” value is -0.0822% (inactive).

Take `CC(=O)/C=C/C=C1/C2CCC(C2)C1(C)C` (stereo not given): the “activity change, negative = inhibition” value is -0.0488% [at 42.5 µM] (inactive).

Take `CC(C)(C)C(=O)CC(=O)C(C)(C)C`: the “activity change, negative = inhibition” value is 4.98% (inactive).

For `O=S(=O)(O)c1ccc(Cl)cc1`, the “activity change, negative = inhibition” value was 5.46% (inactive).

Take `C=CC(C)(CCC=C(C)C)OC(=O)C(C)C` (stereo not given): the “activity change, negative = inhibition” value is 2.4% (inactive).

Regarding `Cc1ccc(Br)cc1`, the “activity change, negative = inhibition” value is 4.69% (inactive).

Consider `COCc1nnc(-c2ccc[n+]([O-])c2)n1-c1c(Cl)c(Cl)cc2[nH]c(=O)c(=O)[nH]c12`, for which the “activity change, negative = inhibition” value was -4.27% (inactive).

Regarding `CCC(C)c1nccnc1OC` (stereo not given), the “activity change, negative = inhibition” value was 1.49% (inactive).

With `CC(=O)Nc1ccc(OCCOCCOc2ccc(NC(C)=O)cc2)cc1`, the “activity change, negative = inhibition” value is 4.92% [at 42.5 µM] (inactive).

Consider `COC(=O)c1c(C)cc(O)c(C)c1O`, for which the “activity change, negative = inhibition” value was 1.57% (inactive).

On to `CCCC(=O)CC`, for which the “activity change, negative = inhibition” value was -0.439% (inactive).

For the compound `O=C(O)CCC(=O)Nc1ccc(S(=O)(=O)Nc2nccs2)cc1`, the “activity change, negative = inhibition” value is -1.58% [at 42.5 µM] (inactive).

`COC(=O)N/N=C/c1c[n+]([O-])c2ccccc2[n+]1[O-]`: the “activity change, negative = inhibition” value is -26.6% [at 42.5 µM] (inactive).

`CCNC(=O)C(C)OC(=O)Nc1ccccc1` (stereo not given): the “activity change, negative = inhibition” value was -0.682% (inactive).

As for `COc1ccc(Cl)cc1C`, the “activity change, negative = inhibition” value was 3.54% (inactive).

For `CCCCNCC`, the “activity change, negative = inhibition” value was 1.66% (inactive).

In the case of `O=C(CCBr)N1CCN(C(=O)CCBr)CC1`, the “activity change, negative = inhibition” value is -3.99% [at 42.5 µM] (inactive).

Take `COC(=O)c1ccc(NC(C)=O)cc1OC`: the “activity change, negative = inhibition” value is 6.9% [at 42.5 µM] (inactive).

For the compound `C/C=C/C(=O)CCCC`, the “activity change, negative = inhibition” value was 2.15% (inactive).

Regarding `COc1cnc(NS(=O)(=O)c2ccc(N)cc2)nc1`, the “activity change, negative = inhibition” value was 0.475% [at 42.5 µM] (inactive).

Regarding `CCCOc1ccc(C(=O)OCCN(CC)CC)cc1N`, the “activity change, negative = inhibition” value is -4.28% [at 42.5 µM] (inactive).

In the case of `C/C=C(\C)C=O`, the “activity change, negative = inhibition” value was -0.462% (inactive).

For `CCCCCCCCOCCC#N`, the “activity change, negative = inhibition” value is 0.738% (inactive).

For the compound `O=S(=O)(O)c1cc(I)c(O)c2ncccc12`, the “activity change, negative = inhibition” value is 7.43% [at 42.5 µM] (inactive).

For `O=C(c1ccccc1)c1cccc(O)c1`, the “activity change, negative = inhibition” value was -22% (inactive).

With `CCOC(=O)CC(C(C)=O)C(C)=O`, the “activity change, negative = inhibition” value is 3.52% (inactive).

For `Cc1ccc(N)nc1`, the “activity change, negative = inhibition” value is 3.04% (inactive).
